# From PubChem
# 12-hLO inh: inhibitors of human 12-lipoxygenase (ALOX12); purified 12-hLO, xylenol orange hydroperoxide absorbance; Potency, µM (highest dose often 57.1 µM), hits mostly inhibitors; actives 0.12% (n = 150,000); also: nearly all actives have a fitted effect of over 55% in size
#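 Lipoxygenase turnover measured by absorbance at 573 and 405 nm after Fe-XO development. Human 12hLO 150 nM, arachidonate 40 uM, pH 7.0 Hepes buffer with detergent; 15 min compound preincubation, 30 min reaction.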
# GLA inh pH 4.5: alpha-galactosidase A (human) inhibition, pH 4.5; purified enzyme, 4-MU-alpha-Gal fluorescence, pH 4.5; activity change, negative = inhibition, % at 105 µM; 230,000 tested, under 10 active; AID 1467
# Target sequence (P06280 whole entry, looked up): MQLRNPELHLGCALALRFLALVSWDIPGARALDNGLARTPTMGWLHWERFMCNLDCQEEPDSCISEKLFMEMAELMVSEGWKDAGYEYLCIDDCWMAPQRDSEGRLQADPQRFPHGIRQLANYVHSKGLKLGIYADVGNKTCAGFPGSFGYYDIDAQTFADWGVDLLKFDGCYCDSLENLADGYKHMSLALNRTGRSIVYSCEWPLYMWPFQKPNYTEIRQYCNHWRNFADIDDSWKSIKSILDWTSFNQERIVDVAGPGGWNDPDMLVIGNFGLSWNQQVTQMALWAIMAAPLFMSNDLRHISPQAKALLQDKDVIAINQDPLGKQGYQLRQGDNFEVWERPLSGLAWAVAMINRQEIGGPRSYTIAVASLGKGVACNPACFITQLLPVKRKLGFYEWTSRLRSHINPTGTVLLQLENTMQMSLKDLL
# HPGD block: HPGD (human) dehydrogenase inhibition | P15428 | purified HPGD, NADH fluorescence kinetic, PGE2 substrate | Potency, µM, most hits filed as inhibitors | actives 4.3% (n = 150,000) | AID 894; active = well fitted inhibition curve with a large enough effect, not every such curve was filed as active; inconclusive = small, poorly fitted or top-dose-only effect, or another doubt; inactive = no such curve, though single readings can be large or run the other way
# Target sequence (P15428 whole entry, looked up): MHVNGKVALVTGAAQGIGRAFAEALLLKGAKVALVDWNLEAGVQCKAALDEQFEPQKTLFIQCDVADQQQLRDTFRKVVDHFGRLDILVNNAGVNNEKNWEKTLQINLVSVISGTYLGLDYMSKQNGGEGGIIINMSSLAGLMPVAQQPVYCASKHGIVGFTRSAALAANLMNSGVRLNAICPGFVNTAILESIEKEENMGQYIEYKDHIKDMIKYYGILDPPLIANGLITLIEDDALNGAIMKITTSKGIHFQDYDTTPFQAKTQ
#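 20 nM HPGD preincubated 15 min at room temperature with compound in 50 mM Tris-HCl pH 8, 0.01% Tween 20. Started with 1 mM NAD+ and 30 uM prostaglandin E2; NADH fluorescence (360/450 nm) read 5 times over 30-s intervals, last minus first.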
# PNC assembly inh: blocks assembly of the perinucleolar compartment; PC3M PTB-GFP, PNC prevalence imaging, 16 h; stronger effect = lower value; activity change (PNC), negative = inhibition, % at 10 µM; actives 3.1% (n = 140,000);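 active = readout at or below -70, meaning at least 70% loss of cells showing the perinucleolar compartment, a nuclear body marking cancer cells; inconclusive = readout between -30 and a set limit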
#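 Read-out is percentage of cells bearing a perinucleolar compartment, from automated 20x imaging of fixed, Hoechst-stained PC3M PTB-GFP cells. Cells were seeded 4 h, then exposed 16 h to compound (23 nl of library stock) in duplicate plates.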
# aGal spleen mod: inhibits or activates alpha-galactosidase in human spleen homogenate; human spleen homogenate, 4MU-alpha-Gal fluorescence, 40 min; P06280; Potency, µM (doses to about 80 µM), hits mostly inhibitors; AID 2107; actives 0.008% (n = 240,000)
#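 Spleen homogenate 1 ug + cpd (titration) + 4-MU-alpha-D-galactopyranoside 1 mM; 37C 40 min; 50 mM citrate/phosphate pH 5.0, 0.01% Tween-20; stop pH 10; fluorescence 365/440; AC50 via Hill.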
# ALDH1A1 inh: ALDH1A1 (human) enzyme inhibition; actives 7.3% (n = 220,000); Potency, µM (top dose mostly 75.3 µM), usual class: inhibitors; Purified ALDH1A1, NADH fluorescence, propionaldehyde substrate; active = well fitted inhibition curve with a large enough effect, not every such curve was filed as active; inconclusive = small, poorly fitted or top-dose-only effect, or another doubt; inactive = no such curve, though single readings can be large or run the other way
# A number is an active result; . = inactive; ? = inconclusive; / = not tested or not shown; [ ] = another dose, or the depositor's remark. In the library only some 10% were active in any assay of this set; here they are far more common. Unless noted, calls follow the shape of the dose curve; as a rule, active = well fitted curve in the direction sought with a large enough effect; inconclusive = small, poorly fitted or top-dose-only effect, or another doubt; inactive = no such curve, though single readings can be large; an effect the other way counts as inactive or inconclusive.
SMILES,12-hLO inh,GLA inh pH 4.5,HPGD block,PNC assembly inh,aGal spleen mod,ALDH1A1 inh
COc1ccc(C(=O)N2CCC3(CCN(C(=O)Nc4cccc(C#N)c4)CC3)CC2)cc1,.,/,.,/,.,.
O=C(CN1CCN(S(=O)(=O)c2ccc(Br)cc2)CC1)Nc1ccc(F)cc1F,.,.,.,?,.,.
CS(=O)c1ccccc1COC(=O)Nc1ccc(Cl)cc1 (centres undefined),.,.,.,-80,.,?
COc1ccc2c(c1OC)C(=O)OC2CC(=O)c1ccc(O)c(O)c1 (centres undefined),?,.,?,.,.,.
N[C@@H](Cc1cc(I)c(Oc2ccc(O)cc2)c(I)c1)C(=O)O,/,/,/,/,.,.
CCN(CC(=O)Nc1ccccc1Br)C1CCCCC1,/,.,/,/,.,?
COc1ccc(Cn2nnnc2CN2CCC(O)(c3ccccc3F)CC2)cc1,/,.,/,/,.,8.9µM
O=C(NC1CCCCC1)c1nc2c(nnn2Cc2ccccc2Cl)c(=O)[nH]1,.,.,4.5µM,?,.,?
O=C(O)c1cccc(S(=O)(=O)Nc2cc(Cl)ccc2Cl)c1,/,.,/,/,.,/
C=CCn1c(SCC(N)=O)nc2nc3c(cc2c1=O)COC(C)(C)C3,/,.,/,/,.,/
Cc1cccc(-c2nnnn2-c2cccc(C)c2)c1,/,.,/,/,.,4.5µM
Cc1cc2c(cc(C(=O)NCc3cccnc3)n2Cc2ccc(Cl)cc2)o1,?,.,18µM,.,.,6.3µM
O=C(CCl)Oc1ccc2occ(C(=O)c3cccs3)c2c1,.,.,.,.,.,0.79µM
Cc1ccc(C)n1-c1c(C(=O)NN)cnn1-c1ccccc1,/,.,/,/,.,3.16µM
Cc1cccn2c(=O)c(C=Nc3ccc(Cl)cc3)c(NCCO)nc12,.,.,?,-100,.,?
CCCCCC(=O)/C=C/[C@@H]1[C@@H](C/C=C\CCCC(=O)O)[C@@H](O)C[C@H]1O,.,.,.,/,.,.
CN(CC(=O)Nc1ccc(F)cc1)C(=O)CSc1nc2ncc(Cl)cc2[nH]1,/,.,/,/,.,.
Cn1c(N2CCCCC2)nc2c1c(=O)[nH]c(=O)n2C,.,.,.,-106,.,?
c1cc(CNC23CC4CC(CC(C4)C2)C3)ccn1,/,.,/,/,.,.
COc1ccc(C2(C(=O)Nc3nncs3)CCCC2)cc1,.,.,.,-80,.,.
N#CC1=C(SCC(=O)c2cc3ccccc3oc2=O)NC(=O)C(C#N)C12CCCC2 (centres undefined),.,.,?,.,.,1.1µM
COc1ccc(NC(=S)Nc2ccccn2)c(OC)c1,.,.,.,.,.,?
CN(C)c1ccc(C(=S)N2CCN(C(=S)Nc3ccccc3)CC2)cc1,/,.,/,/,.,?
CCC/C=C(\CCC)C(NC(=O)OCC(C)C)c1ccccc1 (centres undefined),.,.,.,/,.,.
CCC(C)N=C1Sc2nc3ccc(C)cc3cc2CN1CCOC (centres undefined),/,.,/,/,.,14µM
SMILES,12-hLO inh,GLA inh pH 4.5,HPGD block,PNC assembly inh,aGal spleen mod,ALDH1A1 inh
O=C(Nc1ccc(Cl)cc1)NC1CCCC1Cc1ccco1 (centres undefined),.,.,.,.,.,13µM
N#Cc1c2n(c3c(=S)nc[nH]c13)CCCCC2,.,.,.,.,.,18.9µM
CCc1cc2c(N[C@@H](Cc3c[nH]c4ccccc34)C(=O)O)ncnc2s1,.,.,.,.,.,.
COc1ccc(S(=O)(=O)N2CCN(CC(=O)Nc3cc(OC)cc(OC)c3)CC2)cc1,.,?,.,.,.,?
CC(=O)N(O)[C@@H]1c2cc(C#N)ccc2OC(C)(C)[C@H]1O,.,.,.,/,.,.
C[N+](C)(C)CCCNC(=O)c1ccc(/C=N/O)nc1,/,.,/,/,.,.
Cc1ccc(NC(=O)CCCCCNS(=O)(=O)c2ccc(C)cc2)cc1,.,.,.,.,.,?
Cc1ccccc1NC(=O)CN1C(=O)C2C3CC(C(Br)C3Br)C2C1=O (centres undefined),.,.,14µM,.,.,10µM
O=C(CNC1CCCCCC1)Nc1ccc(N2CCCC2)cc1,.,.,.,.,.,.
COC(=O)C1CCN(C(=O)COC(=O)c2ccc(OC)c(S(=O)(=O)N3CCCc4ccccc43)c2)CC1,/,.,/,/,.,4.47µM
Cc1ccc(O)c(C(=O)CC(=O)c2cccc(F)c2)c1,.,.,22µM,?,.,.
COC(=O)/C(C#N)=C/c1ccc(OC(=O)c2ccccn2)cc1,.,.,?,.,.,3.5µM
c1cncc(CNc2ccc3c(c2)OCO3)c1,.,.,.,.,.,20µM
CCOc1cc(NC(=S)NCC2CCCO2)c(OCC)cc1NC(=O)c1ccccc1C (centres undefined),?,?,.,.,.,.
Cc1cc(S(=O)(=O)N2CCC(N3CCCCC3)CC2)ccc1-n1cnnn1,.,.,.,.,.,0.028µM
COc1cc(NC(=O)CSc2ncnc3c2cnn3Cc2ccccc2)cc(OC)c1,.,.,.,.,.,?
CC(=O)Oc1oc(-c2ccccc2)nc1C=Nc1ccc(N(C)C)cc1,/,.,/,/,.,0.56µM
O=C(NCCc1c[nH]c2ccccc12)c1cc2sccc2n1Cc1ccccc1,.,.,.,.,.,?
CC(NC(=O)C1CCCN1C(=O)CN)C(=O)O (centres undefined),/,/,/,/,.,/
O=C(c1ccc(C(=O)N2CCCCCC2)cc1)N1CCCCCC1,.,.,7.9µM,.,.,18µM
COc1ccc2c(c1)OC1(O)COc3cc(OC)c(OC)cc3C1=C2 (centres undefined),.,.,?,/,.,?
C=CCN1C(=O)NC(c2ccc(OC)cc2)(C(F)(F)F)S/C1=C(\C#N)c1nnc(N2CCOCC2)n1-c1ccccc1 (centres undefined),.,.,.,.,.,?
Cc1c(C(=O)NCCSCc2ccccc2)cccc1[N+](=O)[O-],/,.,/,/,.,3.16µM
CCN(CC(=O)Nc1cccc(OC)c1)CC(=O)Nc1ccc(C)cc1Cl,/,.,/,/,.,?
C[C@@H](c1ccccc1)N1C(=O)[C@H]2[C@H]3[C@H](O)[C@H](O)C/C(=N/OCc4ccccc4)[C@H]3CC[C@@H]2C1=O,/,/,/,/,.[17.5 µM],.[13.5 µM]
COC(=O)c1cc(C#N)c(SCc2ccccc2)nc1C,.,.,.,?,.,?
CC(=O)OCC1OC(C#CCCc2ccccc2)C=CC1OC(C)=O (centres undefined),/,/,/,/,.[17.5 µM],?
